Assay results: PubChem BioAssay (NCATS)
Records with an inconclusive call do not appear. Activity calls are given as the source filed them. The call rests on the fitted dose curve; in most records, active means well fitted curve in the direction sought with a large enough effect; inconclusive means small, poorly fitted or top-dose-only effect, or another doubt; inactive means no such curve, though single readings can be large; an effect the other way counts as inactive or inconclusive. Where a SMILES comes first, the peptide text is derived from it. The star is where a group is joined. βNA = c1ccc2cc(N*)ccc2c1; Cbz = O=C(OCc1ccccc1)*

Columns and labels:
HACAT = assay: qHTS assay to identify novel small-molecules to repurpose for Merkel cell carcinoma treatment (AID 1296009); conditions: MCC and control cell lines, CellTiter-Glo viability, 72 h; at 44.8 µM (top of the series) unless noted; further: nearly all actives have a fitted effect of over 60% in size
Method in brief: (§1)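 Cell viability measured by CellTiter-Glo following 72 hr compound treatment at 37 degree celsius, with NPC and MIPE libraries tested in 8- and 11-point concentration series.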

NIH3T3 = assay: as above; conditions: MCC and control cell lines, CellTiter-Glo viability, 72 h; at 44.8 µM (top of the series) unless noted
Method in brief: as §1

C33A = assay: Primary qHTS to identify gynecologic anti-cancer compounds using libraries of approved drugs and bioactive compounds (AID 1345084); conditions: Gynecologic cancer cell panel viability, ATPlite luminescence, 48 h; series mostly up to 57.5 µM; further: on the % scale 0 is the no-effect control and ±100 the full control effect; nearly all actives have a fitted effect of over 55% in size
Method in brief: (§2)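 48 h compound exposure at 37 C, 5% CO2; five-point qHTS. ATPlite luminescence readout of cell ATP.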

CAOV3 = assay: as above; conditions: Gynecologic cancer cell panel viability, ATPlite luminescence, 48 h; series mostly up to 57.5 µM
Method in brief: as §2

CASKI = assay: as above; conditions: Gynecologic cancer cell panel viability, ATPlite luminescence, 48 h; series mostly up to 57.5 µM
Method in brief: as §2

Es-2 = assay: as above; conditions: Gynecologic cancer cell panel viability, ATPlite luminescence, 48 h; series mostly up to 57.5 µM
Method in brief: as §2

HeLa = assay: as above; conditions: Gynecologic cancer cell panel viability, ATPlite luminescence, 48 h; series mostly up to 57.5 µM
Method in brief: as §2

Hek293T = assay: as above; conditions: Gynecologic cancer cell panel viability, ATPlite luminescence, 48 h, control line for the selectivity index; series mostly up to 57.5 µM
Method in brief: as §2

JEG-3 = assay: as above; conditions: Gynecologic cancer cell panel viability, ATPlite luminescence, 48 h; series mostly up to 57.5 µM
Method in brief: as §2

OV90 = assay: as above; conditions: Gynecologic cancer cell panel viability, ATPlite luminescence, 48 h; series mostly up to 57.5 µM
Method in brief: as §2

PA-1 = assay: as above; conditions: Gynecologic cancer cell panel viability, ATPlite luminescence, 48 h; series mostly up to 57.5 µM
Method in brief: as §2

SKOV3 = assay: as above; conditions: Gynecologic cancer cell panel viability, ATPlite luminescence, 48 h; series mostly up to 57.5 µM
Method in brief: as §2

Tov-21-G = assay: as above; conditions: Gynecologic cancer cell panel viability, ATPlite luminescence, 48 h; series mostly up to 57.5 µM
Method in brief: as §2

Tov112D = assay: as above; conditions: Gynecologic cancer cell panel viability, ATPlite luminescence, 48 h; series mostly up to 57.5 µM
Method in brief: as §2

CC(C)CC(NC(=O)OCc1ccccc1)C(=O)NC(CC(C)C)C(=O)NC(CCC(=O)O)C(=O)Nc1ccc2ccccc2c1 (stereo not drawn) (Cbz-Leu-Leu-Glu-βNA; configuration not given here)
inactive: outcome (HACAT) | outcome (NIH3T3) | Potency (C33A) | Potency (CAOV3) | outcome (CASKI) | Potency (Es-2) | Potency (HeLa) | Potency (Hek293T) | Potency (JEG-3) | Potency (OV90) | Potency (PA-1) | Potency (SKOV3) | Potency (Tov-21-G) | Potency (Tov112D)

CC(C)C1NC(=O)C(CC2(O)c3ccccc3N3C(=O)C(Cc4ccccc4)NC32)NC1=O (centres undefined)
inactive: outcome (HACAT) inactive [at 17.4 µM] | outcome (NIH3T3) inactive [at 17.4 µM] | Potency (C33A) | Potency (CAOV3) | outcome (CASKI) | Potency (Es-2) | Potency (HeLa) | Potency (Hek293T) | Potency (JEG-3) | Potency (OV90) | Potency (PA-1) | Potency (SKOV3) | Potency (Tov-21-G) | Potency (Tov112D)

COc1cc(C(=O)OCC2=CCC3C(C(=O)O)=COC(O[C@@H]4O[C@H](CO)[C@@H](O)[C@H](O)[C@H]4O)C23)ccc1O (some centres undefined)
inactive: outcome (HACAT) inactive [at 17.4 µM] | outcome (NIH3T3) inactive [at 17.4 µM] | Potency (C33A) | Potency (CAOV3) | outcome (CASKI) | Potency (Es-2) | Potency (HeLa) | Potency (Hek293T) | Potency (JEG-3) | Potency (OV90) | Potency (PA-1) | Potency (SKOV3) | Potency (Tov-21-G) | Potency (Tov112D)

COC(=O)C1=CO[C@@H](O[C@@H]2O[C@H](CO[C@@H]3O[C@H](CO)[C@@H](O)[C@H](O)[C@H]3O)[C@@H](O)[C@H](O)[C@H]2O)[C@@H]2C(CO)=CC[C@H]12
inactive: outcome (HACAT) inactive [at 17.4 µM] | outcome (NIH3T3) inactive [at 17.4 µM] | Potency (C33A) | Potency (CAOV3) | outcome (CASKI) | Potency (Es-2) | Potency (HeLa) | Potency (Hek293T) | Potency (JEG-3) | Potency (OV90) | Potency (PA-1) | Potency (SKOV3) | Potency (Tov-21-G) | Potency (Tov112D)

C=C1CC[C@@H]2C(C)(C)CCC[C@@]2(C)[C@@H]1CC/C(=C/C(=O)OC)COC(C)=O
inactive: outcome (HACAT) | outcome (NIH3T3) | Potency (C33A) | Potency (CAOV3) | outcome (CASKI) | Potency (Es-2) | Potency (HeLa) | Potency (Hek293T) | Potency (JEG-3) | Potency (OV90) | Potency (PA-1) | Potency (SKOV3) | Potency (Tov-21-G) | Potency (Tov112D)

Cn1c2ccc(NC(=O)c3ccccc3)cc2c(=O)n2nc(C(=O)O)cc12
inactive: outcome (HACAT) inactive [at 17.4 µM] | outcome (NIH3T3) inactive [at 17.4 µM] | Potency (C33A) | Potency (CAOV3) | outcome (CASKI) | Potency (Es-2) | Potency (HeLa) | Potency (Hek293T) | Potency (JEG-3) | Potency (OV90) | Potency (PA-1) | Potency (SKOV3) | Potency (Tov-21-G) | Potency (Tov112D)

O=C(/C=C/c1ccc(O)c(O)c1)OC[C@H]1O[C@@H](OC2CCCCC2O)[C@H](O)[C@@H](O)[C@@H]1O (some centres undefined)
inactive: outcome (HACAT) inactive [at 17.4 µM] | outcome (NIH3T3) inactive [at 17.4 µM] | Potency (C33A) | Potency (CAOV3) | outcome (CASKI) | Potency (Es-2) | Potency (HeLa) | Potency (Hek293T) | Potency (JEG-3) | Potency (OV90) | Potency (PA-1) | Potency (SKOV3) | Potency (Tov-21-G) | Potency (Tov112D)

O=C1C(Cl)=C(N2CCOCC2)C(=O)N1c1ccc(Cl)c(Cl)c1
inactive: outcome (HACAT) inactive [at 17.4 µM] | outcome (NIH3T3) inactive [at 17.4 µM] | Potency (C33A) | Potency (CAOV3) | outcome (CASKI) | Potency (Es-2) | Potency (HeLa) | Potency (Hek293T) | Potency (JEG-3) | Potency (OV90) | Potency (PA-1) | Potency (SKOV3) | Potency (Tov-21-G) | Potency (Tov112D)

C/C=C(\C)C(=O)OC1CC2C(CC=C3CC(OC4CC(OC)C(OC5CC(OC)C(OC6CC(OC)C(OC7CC(OC)C(OC8CC(OC)C(OC9OC(CO)C(O)C(O)C9O)C(C)O8)C(C)O7)C(C)O6)C(C)O5)C(C)O4)CCC32C)C2(O)CCC(C(C)=O)C12C (centres undefined)
inactive: outcome (HACAT) inactive [at 9.27 µM] | outcome (NIH3T3) inactive [at 9.27 µM] | activity change, negative = cytotoxicity (C33A) 4.48% [at 6.55 µM] | activity change, negative = cytotoxicity (CAOV3) -9.87% [at 6.55 µM] | activity change, negative = cytotoxicity (CASKI) -6.32% [at 6.55 µM] | activity change, negative = cytotoxicity (Es-2) 2.25% [at 6.55 µM] | activity change, negative = cytotoxicity (HeLa) 6.7% [at 6.55 µM] | activity change, negative = cytotoxicity (Hek293T) -0.353% [at 6.55 µM] | activity change, negative = cytotoxicity (JEG-3) 3.01% [at 6.55 µM] | activity change, negative = cytotoxicity (OV90) -1.21% [at 6.55 µM] | activity change, negative = cytotoxicity (PA-1) -0.231% [at 6.55 µM] | activity change, negative = cytotoxicity (SKOV3) -2.08% [at 6.55 µM] | activity change, negative = cytotoxicity (Tov-21-G) 2.5% [at 6.55 µM] | activity change, negative = cytotoxicity (Tov112D) -1.72% [at 6.55 µM]

CCC1=C(C)C(=O)C(C)CC12C(=O)CCC2C(=O)O (centres undefined)
inactive: outcome (HACAT) | outcome (NIH3T3) | Potency (C33A) | Potency (CAOV3) | outcome (CASKI) | Potency (Es-2) | Potency (HeLa) | Potency (Hek293T) | Potency (JEG-3) | Potency (OV90) | Potency (PA-1) | Potency (SKOV3) | Potency (Tov-21-G) | Potency (Tov112D)

CC(=O)/C=C/C1(O)C(C)=CC(=O)CC1(C)C (centres undefined)
inactive: outcome (HACAT) | outcome (NIH3T3) | Potency (C33A) | Potency (CAOV3) | outcome (CASKI) | Potency (Es-2) | Potency (HeLa) | Potency (Hek293T) | Potency (JEG-3) | Potency (OV90) | Potency (PA-1) | Potency (SKOV3) | Potency (Tov-21-G) | Potency (Tov112D)
